High-throughput results deposited in PubChem by National Center for Advancing Translational Sciences (NCATS).
HP1b chromo inh: inhibitors of HP1-beta chromodomain binding to methylated histone tails; P83916; AlphaScreen HP1-beta / biotin-H3K9me3 peptide binding; Potency, µM (top dose mostly 114 µM), for the others: at the highest dose activity change, negative = inhibition, hits mostly inhibitors; 390,000 compounds, 0.56% hits; note: nearly all actives have a fitted effect of over 70% in size
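AlphaScreen: HP1-beta (50 nM) preformed 30 min with biotin-H3(1-18)K9me3 peptide (50 nM) in PBS pH 7.4, 0.01% Tween-20. Compound added for 30 min at RT, then streptavidin donor/nickel chelate acceptor beads (10 ug/mL) for 30 min.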
BAZ2B inh: BAZ2B (human) inhibition; AlphaScreen BAZ2B-H3K14Ac peptide displacement; Potency, µM (series often up to 114 µM), without a hit: at the top dose activity change, negative = inhibition, most hits filed as inhibitors; 360,000 compounds, 4.4% hits; AID 504333; note: % is set by controls: 0 for no effect and ±100 for the full control effect; nearly all actives have a fitted effect of over 60% in size
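AlphaScreen displacement of biotin-H3(5-23)K14Ac peptide (50 nM final) from BAZ2B (50 nM final) in PBS pH 7.4, 0.01% Tween-20; complex preformed 30 min RT, then compounds (top 110 uM) 30 min RT, beads 20 min dark.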
G9a inh: G9a (human) methyltransferase inhibition. Q96KQ7. G9a H3K9 monomethylation, AlphaScreen, 2 h. Potency, µM (doses to about 102 µM), inactives show top-dose activity, negative = inhibition, most hits filed as inhibitors. 350,000 compounds, 8.8% hits; note: % is set by controls: 0 for no effect and ±100 for the full control effect; nearly all actives have a fitted effect of over 75% in size
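Chemiluminescent proximity detection of H3K9 monomethylation, read after 10 min bead incubation in the dark. Reaction: 20 nM G9a, 500 nM biotin-H3K9 peptide, 20 uM SAM cofactor, 2 h, room temperature, following 15 min enzyme-compound preincubation.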
L3MBTL1 block: L3MBTL1 (human) inhibition; AlphaScreen L3MBTL1–H3K9me1 peptide binding; Potency, µM (series often up to 57.1 µM), without a hit: at the top dose activity, negative = inhibition, most hits filed as inhibitors; 230,000 compounds, 0.66% hits; AID 485360; note: % is set by controls: 0 for no effect and ±100 for the full control effect; nearly all actives have a fitted effect of over 60% in size
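Read-out is AlphaScreen signal from streptavidin donor and nickel chelate acceptor beads (10 ug/mL final each) bridging L3MBTL1 (50 nM) and biotinylated K9-monomethylated H3(1-15) peptide (75 nM), after 30 min compound exposure at room temperature.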
Sfp PPTase inh: blocks B. subtilis Sfp PPTase activity. Potency, µM, inactives show largest response in the series, negative = inhibition, hits mostly inhibitors. 310,000 compounds, 3.5% hits. Biochemical Sfp PPTase activity, qHTS;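 note: the enzyme is Sfp with the accession as filed and its product quenches rhodamine fluorescence; 0% = enzyme reaction without inhibitor and -100% = no enzyme wells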
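After 15 min at room temperature with compound, 15 nM Sfp received 5 uM rhodamine-CoA plus 12.5 uM BHQ-2-ybbR (50 mM Hepes pH 7.6, 10 mM MgCl2). Rate came from the fluorescence difference over 30 min, ex 525/em 598 nm.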
JMJD2A Tudor inh: blocks the human JMJD2A Tudor domain; AID 504339; O75164; AlphaScreen JMJD2A-Tudor / H3K4me3 peptide binding; 390,000 compounds, 4.4% hits; Potency, µM (titrated, usually from 114 µM), for inactives: at the top dose activity change, negative = inhibition, hits mostly inhibitors; note: % is set by controls: 0 for no effect and ±100 for the full control effect; nearly all actives have a fitted effect of over 50% in size
* hit, by the source's call; ? = inconclusive; / = no result shown; [ ] = remark or other dose. In the library only some 12% were active in any assay of this set; here they are far more common. Calls come from the whole dose curve; as a rule, active = well fitted curve in the direction sought with a large enough effect; inconclusive = small, poorly fitted or top-dose-only effect, or another doubt; inactive = no such curve, though single readings can be large; an effect the other way counts as inactive or inconclusive. Potency is the fitted concentration of half-maximal effect.

SMILES	HP1b chromo inh	BAZ2B inh	G9a inh	L3MBTL1 block	Sfp PPTase inh	JMJD2A Tudor inh
COc1cccc(CNC(=O)CSc2nc(=O)[nH]c3c2CCC3)c1	26%	-2%	5%[59 µM]	/	/	0%
COc1cc2cc3c(N)c(C(=O)Nc4sc(C)c(C)c4C#N)sc3nc2cc1OC	?	56µM*	-39%[59 µM]	3.2µM*	-20%	79µM*
Cc1cc(C(=O)NC2CCCc3c2cnn3-c2ccc(C(C)(C)C)cc2)nn1C (stereo not drawn)	16%	-27%	-2%	/	-2%	-26%
O=C1c2oc3ccccc3c(=O)c2C(c2cccc(O)c2)N1CCCN1CCOCC1 (stereo not drawn)	22%	11%	89µM*	3%	-13%	-10%
C/C=C/OC(=O)NC(c1ccccc1)[C@@]1(C(=O)OC)CCCC1=O (stereo partly drawn)	/	/	/	/	12%	/
CCn1c(C)cc2c(c1=O)C(c1ccc3c(c1)OCO3)C(C#N)=C(N)O2 (stereo not drawn)	15%	6%	-24%[12.7 µM]	7%	0%	-6%
Cc1sc(NC(=O)C2CCCO2)c(C#N)c1C (stereo not drawn)	-7%	-27%	?	/	15%	-20%
COc1ccc(S(=O)(=O)NCC(c2ccc3c(c2)OCO3)N2CCN(C)CC2)cc1OC (stereo not drawn)	7%	9%	50µM*	-12%	/	-15%
O=C(Nc1nnc(C2CC2)o1)c1ccc(S(=O)(=O)N2CCCc3ccccc32)cc1	45%	50µM*	-12%	-2%	4%	-23%
Cc1[nH]c(-c2ccco2)nc1C(=O)O	1%	?	20µM*	2%	79µM*	10µM*
Cc1ccc(-n2c3c(cc(C(=O)NCc4ccco4)c2=O)C(=O)CCC3)cc1	29%	?	/	-7%	1%	-8%
Cc1ccc(NC(=S)/C(=C(\[O-])c2ccc(C)c([N+](=O)[O-])c2)[n+]2ccccc2)cc1C	/	56µM*	?	-12%	4%	/
N#Cc1c(NC(=S)NC(=O)C2CCCC2)sc2c1CCCCC2	-19%	-1%	35µM*	7%	?	-28%
O=C(NNc1c(Cl)cccc1Cl)c1c(F)cccc1Cl	54%	13%	-1%	-12%	3%	-8%
Nc1cc2nc3ccccc3oc-2cc1=O	-24%	45µM*	/	?	22µM*	?
CNC(=S)N/N=C/c1ccccc1OCC(=O)O	6%[57 µM]	?	/	1%	20µM*	?
CCOC(=O)C1CCN(S(=O)(=O)c2ccc(CC)cc2)CC1	23%	60%	51%[59 µM]	45%	-3%	40µM*
CN1CCN(c2ccc(NC(=O)COc3ccc4ccccc4c3)cc2)CC1	12%	-18%	35µM*	/	5%	-25%
C=CCn1cc(/C=N/Nc2nc3ccccc3[nH]2)c2ccccc21	?	40µM*	50µM*	-21%	16µM*	40µM*
CNC(=O)COc1coc(CN2CCN(c3cccc(Cl)c3)CC2)cc1=O	34%	-16%[57.1 µM]	42%	/	1%	-5%
COc1ccccc1NS(=O)(=O)c1cccc(C(=O)NCc2ccco2)c1	26%	/	?	/	12%	-6%
C[C@H](OC(=O)NCc1ccc(C(F)(F)F)cc1)[C@@H]1O[C@@]2(C)CCC[C@@H]1O2	33%	6%	11%[2.33 µM]	-1%	/	-5%
O=C1c2ccccc2C(=O)c2c(O)c(O)cc(O)c21	11µM*	/	?	?	-20%	22µM*
COc1ccc2[nH]c(=O)c(CN(Cc3ccc(C)cc3)Cc3nnnn3CC3CCCO3)cc2c1 (stereo not drawn)	7%	-36%	?	/	16µM*	-16%
O=C(Cc1ccccc1)Nc1ccc2c(c1)OC1(CCCC1)O2	-8%	-39%	?	-12%	/	-34%
SMILES	HP1b chromo inh	BAZ2B inh	G9a inh	L3MBTL1 block	Sfp PPTase inh	JMJD2A Tudor inh
OCCN(Cc1ccccc1)CC1CC2C=CC1C2 (stereo not drawn)	-51%	?	14µM*	/	-3%	3.2µM*
O=C(CN(c1ccccc1)S(=O)(=O)c1ccccc1)N/N=C/c1ccco1	15%	-8%	12%[59 µM]	-5%	11%	-15%
Cc1ccccc1C(=O)NC1(C(F)(F)F)N=C(c2ccccc2)N(Cc2ccccc2)C1=O (stereo not drawn)	16%	-10%	?	/	/	-6%
CCOC(=O)c1nc(Nc2ccc(Nc3ccccc3)cc2)c2ccccc2n1	?	16µM*	?	/	9%	28µM*
COC(=O)c1cccc(NC2CC(=O)N(c3ccc(OC)c(OC)c3)C2=O)c1 (stereo not drawn)	14%	-3%	?	11%[11.4 µM]	12%	-15%
CSc1nccc(-c2nn(-c3ccc(C)cc3)ccc2=O)n1	-6%	25µM*	9%	/	-1%	56µM*
N#Cc1c(Cl)cccc1Oc1ccc([S+](=O)([O-])N2CCN([S+](=O)([O-])c3c(F)cccc3F)CC2)cc1	/	/	/	/	/	-24%
Cc1ccc(CN2CCC(N3CC(C)OC(C)C3)CC2)cc1 (stereo not drawn)	?	56µM*	13µM*	/	-24%	22µM*
C/C=C1\COC(C(=O)NCCN2CCOCC2)(C(F)(F)F)C=C1C=C(C)C (stereo not drawn)	41%	/	/	/	-5%	-19%
CCOc1ccc(-c2cnc(NCc3cccc(Cl)c3)n2C)cc1	?	?	7.9µM*	/	/	20µM*
COc1ccc(NC(=O)CSCc2cc(=O)n3c(C)csc3n2)cc1	56%	-21%	4%	/	10%	-14%
CC1CCOC2(O1)C(=O)Nc1ccccc12 (stereo not drawn)	29%	-1%	-2%	/	20%	-13%
Cc1ccc(S(=O)(=O)N/N=C\c2ccc3c(c2)OCO3)cc1	28%	-6%[57.1 µM]	10%	-5%	7%	-13%
CC(=O)NC(=S)Nc1ccc(NC(=O)c2cccnc2Cl)cc1	25%	-25%	?	/	15%	-14%
COC(=O)Cn1c2ccc(F)cc2c2nc(C)sc21	25%	-28%	45µM*	3%	-24%	-1%
O=C(COc1ccccc1F)Nc1ccc(N2CCOCC2)cc1N1CCOCC1	28%	-9%	?	20%	/	-11%
COc1ccc(-c2nc(SCC(=O)Nc3ccc4c(c3)OCO4)c(-c3ccc(OC)cc3)[nH]2)cc1	-16%	79µM*	13µM*	/	/	?
c1ccc2[nH]c(CCCc3nc4ccccc4[nH]3)nc2c1	54%	-6%	56µM*	2%	16%	-12%
C/C(=C\C(=O)c1cccnc1)Nc1ccc(O)cc1	?	-36%	-46%[59 µM]	/	?	-32%
Cc1noc(C)c1C(=O)Nc1cc(S(=O)(=O)N2CCCCC2)ccc1N(C)C	12%	10%	40µM*	0%	/	-19%
CC(NC(=O)CCN1C(=O)c2ccccc2C1=O)c1ccc2c(c1)CCCC2 (stereo not drawn)	26%	-4%	-10%	6%	16%	-14%
CCN(CC)c1ccc(NC(=O)CCS(=O)(=O)c2ccc(Br)cc2)c(C)c1	13µM*	11µM*	10µM*	/	10%	11µM*
